Screening data: PubChem BioAssay, National Center for Advancing Translational Sciences (NCATS)
FLuc counter: counter-screen for miR-21 project: firefly luciferase inhibitors or activators | P08659 | Potency, µM (titrated, usually from 57.5 µM), actives largely listed as inhibitors | 360,000 compounds, 6.9% hits | purified FLuc, Km substrates, luminescence inhibition; also: nearly all actives have a fitted effect of over 55% in size
Target sequence (P08659 whole entry, looked up): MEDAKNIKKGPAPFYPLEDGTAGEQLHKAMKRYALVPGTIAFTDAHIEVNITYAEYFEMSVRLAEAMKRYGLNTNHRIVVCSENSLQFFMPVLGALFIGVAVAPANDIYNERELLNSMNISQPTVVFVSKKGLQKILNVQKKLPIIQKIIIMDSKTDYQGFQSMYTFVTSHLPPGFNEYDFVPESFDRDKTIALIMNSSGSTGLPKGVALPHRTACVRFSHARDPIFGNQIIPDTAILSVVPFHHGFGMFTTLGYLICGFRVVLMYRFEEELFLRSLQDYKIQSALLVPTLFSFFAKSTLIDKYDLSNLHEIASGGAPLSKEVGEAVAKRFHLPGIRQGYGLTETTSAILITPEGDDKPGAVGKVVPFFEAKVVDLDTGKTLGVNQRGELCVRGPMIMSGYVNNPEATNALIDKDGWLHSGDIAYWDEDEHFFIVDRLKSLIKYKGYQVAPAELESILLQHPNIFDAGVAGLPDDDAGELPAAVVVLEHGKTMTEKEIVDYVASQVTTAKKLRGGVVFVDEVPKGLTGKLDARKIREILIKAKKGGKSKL
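Purified P. pyralis luciferase (10nM final) with 10uM D-luciferin and 10uM ATP (Km levels) in 50mM Tris acetate pH 7.5, 10mM Mg acetate, 0.01% Tween-20, 0.05% BSA; qHTS 6-point titration, ~60 µM downward; luminescence read.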
Rab9 prom act: activates the Rab9 promoter; Huh7 Rab9 promoter-luciferase reporter, luminescence, 24 h; Potency, µM (titrated, usually from 9.22 µM), usual class: activators; 320,000 compounds, 2.8% hits; AID 485297; also: nearly all actives have a fitted effect of over 60% in size
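Stable Rab9-luc Huh7, 1500 cells/well, 2 h settle; cmpd in DMSO, 24 h, 37 °C/5% CO2; luciferase reagent 10 min RT; luminescence.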
Luc counter: Kinase-Glo luciferase inhibition (counter-screen); 200,000 compounds, 0.28% hits; Kinase-Glo luciferase, ATP luminescence, 8 min; Potency, µM (doses to about 38.3 µM), most hits filed as inhibitors; also: nearly all actives have a fitted effect of over 60% in size
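Compounds were added to a substrate mix at pH 7.2 (50 mM imidazole, 10 uM ATP, within the enzyme's linear range), followed by Kinase-Glo detection reagent; luminescence was measured after 8 minutes at ambient temperature.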
ELG1 genotoxic: inducers of genotoxicity in HEK293T ELG1-luciferase cells | Potency, µM (series often up to 46 µM), most hits filed as activators | 330,000 compounds, 1.3% hits | AID 504466 | HEK293T ELG1-luciferase reporter, luminescence, 16 h; also: nearly all actives have a fitted effect of over 60% in size
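Reporter readout depends on ELG1 protein level, which increases with genetic stress. After 16 hr compound exposure at 37 °C, luciferase activity was quantified using ONE-Glo.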
NPC1 prom act: NPC1 promoter activation; Potency, µM (titrated, usually from 9.22 µM), most hits filed as activators; AID 485313; Huh7 NPC1 promoter luciferase reporter, 24 h; 320,000 compounds, 2.4% hits; also: nearly all actives have a fitted effect of over 60% in size
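NPC1 promoter–luciferase Huh7 cells; 24 h compound; luminescence.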
SMN2 splice enh: enhancers of SMN2 splice variant expression; HEK293 SMN2-luciferase splicing reporter, luminescence, 30-36 h; Potency, µM (titrated, usually from 46.1 µM), actives largely listed as activators; 210,000 compounds, 2.8% hits; also: nearly all actives have a fitted effect of over 55% in size
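HEK293 cells carry an SMN2 […]–luciferase reporter in which exon 7 inclusion puts luciferase in frame. Cells were plated 10-12 h before compound addition, then incubated 30-36 h at 37C. ONE-Glo luminescence was read; sodium butyrate at 4.5 mM final served as control.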
A number is an active result; – = inactive; ? = inconclusive; · = no result shown; [ ] = another dose, or the depositor's remark. Sampled rows, rich in hits. Any-hit rate of the full collection: about 7.3%. Calls follow the shape of the dose curve; as a rule, active = well fitted curve in the direction sought with a large enough effect; inconclusive = small, poorly fitted or top-dose-only effect, or another doubt; inactive = no such curve, though single readings can be large; an effect the other way counts as inactive or inconclusive.

SMILES | FLuc counter | Rab9 prom act | Luc counter | ELG1 genotoxic | NPC1 prom act | SMN2 splice enh
COc1cccc(Cc2nc3ccccc3nc2SCC(=O)NCCc2ccccc2)c1 | – | · | · | · | · | ·
COC(=O)c1ccc(NC(=O)CSCc2ccccc2C)cc1 | ? | – | – | – | – | –
CC12CCC(=O)N1C(C(=O)NCCN1C(=O)S/C(=C\c3ccccc3Cl)C1=O)CS2 (stereo unspecified) | ? | – | · | – | – | ·
CC(=O)Nc1cccc(Oc2nc(-c3ccccn3)nc3ccccc23)c1 | 15µM | – | · | – | – | ·
CCc1nnc2c(Nc3cc(OC)c(Cl)cc3OC)nc3ccccc3n12 | – | · | · | · | · | –
OC[C@@H]1O[C@@H](N2CCN([C@@H]3O[C@@H](CO)[C@@H](O)[C@H](O)[C@H]3O)CC2)[C@@H](O)[C@H](O)[C@H]1O | · | · | –[7.66 µM] | · | · | –[9.22 µM]
CCN(CC(=O)Nc1ccc2c(c1)OCCO2)C(=O)/C=C/c1ccc(OC)c(OC)c1 | – | – | · | – | – | ·
CN(CCc1ccc(Cl)c(Cl)c1)CCN1CCCC1 | · | · | – | · | · | –
COc1ccccc1C(=O)Nc1ccc(C(=O)Nc2ccccc2C(=O)O)cc1 | – | – | · | – | – | ·
Cc1ccc(C(=O)c2oc3ccccc3c2NC(=O)c2nc(S(C)(=O)=O)ncc2Cl)cc1F | – | · | · | · | · | –
CC(c1ccon1)N(C)C(=O)CCc1nnc(Cc2ccc(-c3ccccc3)cc2)o1 (stereo unspecified) | ? | – | – | – | – | ·
Cn1c(=O)[nH]c2cc(-c3noc(-c4ccc(C#N)cc4)n3)ccc21 | – | · | · | · | · | ·
COc1ccc(NC2=Nc3ccccc3CC2)cc1 | 11µM | 1.6µM | – | 4.5µM | 2.8µM | 13µM
COc1cc(NC(=O)c2noc3c2CCC3)c(OC)cc1Cl | – | – | – | – | – | ?
O=C(CSc1ccc2nc(-c3ccccc3)cn2n1)NCC1CCCO1 (stereo unspecified) | 19µM | ? | · | – | ? | ·
O=C(NCCc1ccccc1)c1cccnc1 | ? | 3.2µM | – | 13µM | ? | ?
Cc1cccc(-c2nnc(SCC(=O)N3CCCCC3)o2)c1 | ? | · | · | · | · | 4.5µM
CC(=O)Oc1ccc2nc(-c3ccco3)oc(=O)c2c1 | 12µM | – | · | – | – | ·
O=C(NNc1ccccc1)Nc1ccccc1F | 19µM | – | · | – | – | ·
CCc1ccccc1NC(=O)c1cc(S(=O)(=O)N(CC)c2ccccc2)ccc1F | – | · | · | · | · | ·
COc1ccc(C(=O)Nc2nccs2)cc1OC | ? | ? | – | ? | – | 7.1µM
CCOc1ccc2nc(N3CCCC(C(=O)Nc4cccc(Cl)c4C)C3)sc2c1 (stereo unspecified) | 3.38µM | · | · | · | · | 7.94µM
Cc1cccc(/C=N/NC(=O)c2ccccc2OCc2cccc(Br)c2)n1 | 19µM | – | · | – | – | ·
CC(C)(C)C1CCc2onc(C(=O)Nc3cnn(Cc4ccc(F)cc4)c3)c2C1 (stereo unspecified) | – | – | – | – | – | –
CN(C)S(=O)(=O)c1ccc(C(=O)Nc2ccccc2F)cc1 | – | – | – | – | – | –
SMILES | FLuc counter | Rab9 prom act | Luc counter | ELG1 genotoxic | NPC1 prom act | SMN2 splice enh
COc1cccc(OCc2cc(C(=O)N3CCN(c4ccccc4OC)CC3)no2)c1 | 15µM | ? | · | – | ? | ·
COc1ccc(NC(=O)Nc2nccs2)cc1 | 6.7µM | – | – | ? | – | 14µM
COc1ccc(C(=O)Sc2ccc(Cl)cc2)cc1OC | 2.69µM | – | – | – | – | –
N#Cc1c(N)nc2c(c1-c1ccc(Br)s1)CCCC2 | – | – | – | – | – | –
Fc1cccc(CSc2ccc(-c3ccc4c(c3)OCO4)nn2)c1 | 11µM | – | – | – | – | ?
CCN1CCN(c2ncnc3c2cnn3-c2ccc(Cl)cc2)CC1 | 6.01µM | 1.78µM | · | ? | 1.58µM | ·
O=C(CSc1nc2c(oc3ccccc32)c(=O)[nH]1)Nc1cccc(Cl)c1 | 1.2µM | · | · | · | · | 20µM
O=C(NC12CC3CC(CC(C3)C1)C2)c1ccc(-c2ccccc2Cl)o1 | 1.9µM | 2µM | – | ? | 1.1µM | –
CCc1noc(C)c1C(=O)Nc1nc(-c2ccc(OC)c(OC)c2)cs1 | – | – | · | – | – | ·
Cc1cccc(Cn2c(=O)n(Cc3ccccc3)c(=O)c3c2c2cc(C)ccc2n3C)c1 | – | · | · | · | · | ·
Cc1nc(C)c(-c2ccc(SCc3ccccc3C)nn2)s1 | 13µM | – | · | – | – | ·
Cc1occc1C(=O)Nc1nnc(C(F)(F)F)s1 | – | – | – | – | – | –
CCCCN(Cc1ccccc1)C(=O)c1oc(=O)c2ccccc2c1-c1ccc(C)cc1 | – | · | · | · | · | –
O=C(CS(=O)(=O)c1cccc2nsnc12)Nc1ccc(F)cc1F | – | · | · | · | · | ·
COc1ccc(CNC(=O)c2cc(Nc3ccc(OC)cc3OC)nc3ccccc23)cc1 | 7.6µM | · | · | · | · | –
CC1CCN(S(=O)(=O)c2ccc3c(c2)N(CC(=O)NC(C)C)C(=O)CS3)CC1 | – | · | · | · | · | –
Cc1nn2c(=O)cc(COC(=O)c3cccc(NC(=O)c4ccc(C(C)(C)C)cc4)c3)nc2s1 | 0.54µM | · | · | · | · | ·
COc1ccc(/C=N/Nc2nc(-c3cccc(S(=O)(=O)N4CCCC4)c3)cs2)cc1OC | ? | – | – | – | – | –
Cc1cccc(-c2nc(C#N)c(N3CCC(C)CC3)o2)c1 | – | – | · | – | – | ·
COc1ccc(C(=O)Nc2scc(-c3ccc(Cl)cc3Cl)c2C(N)=O)cc1 | 4.8µM | 3.2µM | – | – | 2.8µM | –
CC(C)(C)OC(=O)N1Cc2ccccc2C[C@H]1C(=O)NCC(=O)Nc1ccc2c(c1)OCCO2 | 21µM | – | · | ? | – | ·
O=C(NCCCn1cccn1)c1cc(COc2ccc(F)cc2Cl)on1 | 16.9µM | – | · | – | – | ·
CCOc1ccc(-c2nc(-c3ccc(OC)cc3)no2)cc1OCC | – | – | – | – | – | –
CC(=O)Nc1cccc(-c2csc(NCc3ccco3)n2)c1 | 17µM | – | – | ? | – | ?
CC(C)CCn1c(=O)c2sccc2n2c(CCCC(=O)NC3CCC(C)CC3)nnc12 (stereo unspecified) | – | · | · | · | · | ·
Cc1ccc(CNc2nc3ccccc3n2C)o1 | ? | 2µM | · | ? | ? | ·
COc1ccc(CC(=O)O/N=C(\N)c2ccccn2)cc1 | 12µM | – | · | ? | – | ·
Cn1c(SCC(=O)c2ccccc2)nnc1-c1ccco1 | 21.3µM | ? | – | ? | – | –
